ADAM17 inh: ADAM17 inhibitors, primary screen, biochemical, QFRET | Disintegrin and metalloproteinase domain-containing protein 17 (Homo sapiens), P78536 | actives 0.83% (n = 370,000) | inhibition, % at 6.95 µM | recombinant ADAM17, EDANS/DABCYL FRET peptide cleavage;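 active = inhibition above the mean of compounds lying between control limits plus 3 SD, set per campaign, cut at about 8.5% in these data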;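 note: 0% = DMSO-only wells as the low control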
Target sequence (P78536 215-824 limits assumed): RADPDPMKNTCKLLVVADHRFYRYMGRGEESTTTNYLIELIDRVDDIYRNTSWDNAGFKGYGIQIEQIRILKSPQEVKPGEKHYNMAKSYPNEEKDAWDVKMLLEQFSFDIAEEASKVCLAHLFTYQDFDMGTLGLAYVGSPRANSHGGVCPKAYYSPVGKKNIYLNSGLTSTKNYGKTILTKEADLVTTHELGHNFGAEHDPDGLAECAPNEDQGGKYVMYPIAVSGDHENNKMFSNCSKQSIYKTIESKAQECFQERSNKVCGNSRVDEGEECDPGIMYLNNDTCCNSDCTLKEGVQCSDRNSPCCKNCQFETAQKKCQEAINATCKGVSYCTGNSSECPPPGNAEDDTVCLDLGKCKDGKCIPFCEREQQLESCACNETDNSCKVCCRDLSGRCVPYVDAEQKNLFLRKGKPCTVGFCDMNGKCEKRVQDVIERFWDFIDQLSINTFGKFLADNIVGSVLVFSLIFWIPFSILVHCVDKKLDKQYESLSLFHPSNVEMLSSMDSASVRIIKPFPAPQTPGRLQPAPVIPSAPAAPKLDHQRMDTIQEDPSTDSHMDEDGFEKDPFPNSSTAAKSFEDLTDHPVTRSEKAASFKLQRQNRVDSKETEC
PLC-beta3 inh: human PLC-beta3 inhibitors, primary screen, biochemical, fluorescence; actives 0.18% (n = 370,000); Purified PLC-beta3, fluorogenic substrate; 1-phosphatidylinositol 4,5-bisphosphate phosphodiesterase beta-3 (Homo sapiens), Q01970; inhibition, % at 12.2 µM; in the data active = inhibition above about 11%;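 note: 0% = median of compound wells on plate and 100% = full blocker control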
KLK7 zymogen act: proKLK7 zymogen activators, primary screen, biochemical, fluorescence intensity | Kallikrein-7 (Homo sapiens), P49862 | purified proKLK7, EDANS-DABCYL substrate fluorescence; 100% is mature enzyme control, 0% vehicle | activation, % at 7 µM | actives 0.9% (n = 370,000);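 active = activation above the mean of all tested compounds plus 3 SD, computed per campaign excluding outliers beyond control limits, cut at about 13% in these data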
ADAM10 inh: human ADAM10 inhibitors, primary screen, biochemical, QFRET, HTS. inhibition, % at 7 µM. actives 0.62% (n = 370,000). AID 720582, 2013. recombinant ADAM10, EDANS/DABCYL FRET peptide cleavage, 3 h;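 active = inhibition above a per-campaign cutoff equal to the mean of compounds falling between control-based bounds plus 3 SD, cut at about 20% in these data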;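 note: 0% = DMSO wells while the 100% control is not disclosed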
PLCg1 inh: PLC-gamma1 enzyme inhibitors, primary screen, biochemical, fluorescence, purified enzyme; inhibition, % at 12.2 µM; 1-phosphatidylinositol 4,5-bisphosphate phosphodiesterase gamma-1 (Homo sapiens), P19174; AID 720700, 2013; actives 0.84% (n = 370,000); fluorogenic substrate; in the data active = inhibition above about 9.5%
proKLK7 act conf: proKLK7 zymogen activators, confirmation, biochemical, fluorescence intensity, triplicate. shares compounds with KLK7 zymogen act. purified proKLK7, EDANS-DABCYL substrate fluorescence; scaled: vehicle 0, mature enzyme 100. activation, % at 7 µM. actives 68% (n = 3,200);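 active = activation, as change over the incubation, above the mean of all tested compounds plus 3 SD, cut at about 13% in these data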
EDANS-DABCYL int: EDANS-DABCYL substrate optical interference, artefact control for kallikrein-7 zymogen activator project, biochemical, fluorescence intensity, high throughput; actives 80% (n = 3,200); activation, % at 7 µM; shares compounds with KLK7 zymogen act; no enzyme, 4 h; solvent 0%, active enzyme control 100%; AID 686952, 2013;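 active = activation above the all-compound mean plus 3 SD, ignoring values outside control-based bounds, cut at about 4.8% in these data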;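 note: value is the 4 h activation minus the activation read at time zero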
EDANS interf: counter-screen for kallikrein-7 activators: EDANS-DABCYL interference, dose response. AID 720493. EDANS-DABCYL peptide fluorescence interference, no enzyme. actives 20% (n = 250). shares compounds with KLK7 zymogen act. EC50, µM;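 active = compounds that raise the fluorescence signal in this interference counterscreen, with EC50 at or below 10 µM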;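 note: intact quenched peptide substrate alone read at 355 nm excitation and 520 nm emission; signal is fluorescence gain from T0 to T4 after four hours at room temperature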
Numbers without * were called inactive; i = inactive; . = no result shown. Sampled rows, rich in hits. Any-hit rate of the full collection: about 2.9%.

SMILES	ADAM17 inh	PLC-beta3 inh	KLK7 zymogen act	ADAM10 inh	PLCg1 inh	proKLK7 act conf	EDANS-DABCYL int	others
Cc1ccc(CN2CCN(C(=O)C3CCCO3)CC2)cc1 (stereo not given)	-2	1	-1	-4	-1	.	.
N#CCC(=O)Nc1ccc(C(=O)OCC(=O)NC(=O)Nc2ccc3c(c2)OCCO3)cc1	6	-17	0	12	-1	.	.
COc1cccc(NC(=O)CN(C)CC(=O)NCc2ccc3c(c2)OCO3)c1	-1	-1	0	-1	-1	.	.
CCOC(=O)c1sc(NC(=O)CN2C(=O)NC3(CC(C)CC(C)(C)C3)C2=O)c(C(=O)OCC)c1C (stereo not given)	-3	3	-1	-2	1	.	.
CCOC(=O)CSc1nc(N)c(C#N)c(-c2ccc(OCC)cc2)c1C#N	-8	-29	13*	-18	-20	-53	-64
CCc1n[nH]c2c1C(=O)CC(C)(C)C2	-5	3	-1	-10	1	.	.
CC(=O)Oc1cc2oc(=O)cc(C)c2cc1Cl	i	i	82.0*	i	i	368.2*	377.3*
Cc1cc(C)cc(OCC(=O)NCCc2nc3ccccc3[nH]2)c1	1	0	-1	4	1	.	.
CC(C)c1cc(NCC2CCCO2)n2c(nc3ccccc32)c1C#N (stereo not given)	i	i	21*	i	i	-12	-17
CCOC(=O)CSc1nc(C)cc(C)c1C#N	-14	-66	30*	-34	-57	56*	54*
O=C(Nc1c(-c2ccc(F)cc2)nc2ncccn12)C1CC1	-262.2	i	24.8*	i	i	36.1*	37.6*
COc1ccc(-c2nc3ccccc3c(=O)n2CCCn2ccnc2)cc1	-1	1	0	0	0	.	.
CCOC(=O)C1=C(CSc2nc(C)cc(C)c2C#N)OC(N)=C(C#N)C1c1ccccc1 (stereo not given)	-28	-72	26*	-75	-49	33*	30*
O=C(Nc1c(-c2ccccc2)nc2ncccn12)C1CC1	-236.6	i	27.8*	i	i	28.0*	33.6*
CC(=O)N1CCC2(CC1)CC(=O)c1cc(OCC(=O)NCc3ccc(C)cc3)ccc1O2	-437.0	i	34.5*	i	i	26.1*	46.1*
Cc1nc(SCC(=O)CC(=O)OC(C)C)c(C#N)c(C)c1C	-25	-61	40*	-106	-40	63*	57*
COCc1cc(C)nc(SCC[N+](C)(C)CC(=O)Nc2cccc(C)c2)c1C#N	2	4	0	1	4	.	.
CCC(=O)N1CCN(CCN=CC2=C(O)CC(c3cccs3)CC2=O)CC1 (stereo not given)	-6	-1	-1	-13	-3	.	.
CCOCCn1c(CC)nc2ccccc21	-7	-7	1	-3	0	.	.
COCCCNC(=O)C[C@H]1C[C@H](C(=O)N(C(C)C)C(C)C)[C@@]2(C)c3[nH]c4cc(-c5ccco5)ccc4c3CCN2C1=O	-141.8	i	137.1*	i	i	151.5*	146.4*
COCCNC(=O)Cc1c(C)c2cc3c(cc2oc1=O)OC(C)(C)CC3	i	-229	13*	i	-183	15*	10.0*	EDANS interf=>70
O=C(Oc1cc2oc(=O)c3c(c2cc1Cl)CCCC3)c1ccco1	i	i	55.1*	i	i	396.9*	406.3*
